In all, about 360,000 compounds went through this assay and about 1,500 (0.42%) were called active. The list comes from a sample in which actives are over-represented; it also holds similar structures and randomly drawn compounds. A number with no mark means an inactive call. Cut-off read from the data, not from the text of the source: active = inhibition above about 8.5%; inactive = the rest.
What follows are molecules tested on HIV-1 gp120 / PG9 antibody interaction (assay: binders of HIV-1 gp120 antibody PG9, primary screen, biochemical, TR-FRET (AID 624416)). Conditions: TR-FRET gp120-PG9 antibody binding; at 6.7 µM; hits give high values.

For `CC(=O)c1sc(NC(=O)CCCOc2ccccc2C)nc1C`, the inhibition was 12% (active).
With `COC(=O)c1ccc(NC(=S)Nc2cccc(C)n2)cc1` the inhibition was 17.4% (active).
In the case of `CCCc1nc(SCC(=O)Nc2ccc(S(=O)(=O)N(C)C)cc2)c2ccccc2n1`, the inhibition was 27% (active).
In the case of `O=C(Nc1nnc(-c2ccccc2F)s1)c1ccccc1F`, the inhibition was 13.2% (active).
`CCn1nnc2cc(C(=O)Nc3ccc(C(=O)OC(C)C)cc3)ccc21` was tested, and the inhibition was 20.3% (active).
With `CC(=O)c1cc(C#N)c(SCC(=O)Nc2nccs2)nc1C` the inhibition was 15.3% (active).
With `O=C(Nc1c(Br)cc2c(c1Br)Cc1cc([N+](=O)[O-])ccc1-2)C(Cl)Cl` the inhibition was 17.5% (active).
With `CCOc1cc(C2C(C(=O)OC)=CN(C3CCCC3)C=C2C(=O)OC)cc(Br)c1O` the inhibition was 62.6% (active).
`CCOc1ccc(C(=O)COC(=O)c2ccc(-n3cnnn3)cc2)cc1` was tested, and the inhibition was 11.4% (active).
For `Nc1ccc(-c2nnc(-c3ccc(-c4ccccc4)cc3)o2)cc1`, the inhibition was 9.48% (active).
In the case of `Cc1nc2cc(NC(=O)CSc3nc4c(C)cccc4cc3C#N)ccc2s1`, the inhibition was 16% (active).

Point of comparison: `COC(=O)c1ccc(NC(=S)NN2CCOCC2)cc1`, inhibition -2.64%. Against it:
- Cc1ccc(F)c(NC(=O)CCOc2ccccc2C)c1 — higher, -0.27%
- Cc1ccccc1OCC(=O)Nc1nc(C)c(C(=O)N(C)C)s1 — higher, 0.64%
- COC(=O)C1=C(C)N(Cc2ccc(F)cc2)C(=S)NC1c1cccc(Cl)c1 (centres undefined) — higher, -0.02%
- Cc1cccc(NC(=O)Cc2ccc(Br)cc2)n1 — higher, 1.95%
- COc1cccc(CNC(=O)[C@H]2CCCN2C(=O)[C@H]2CCCN2C(=O)C2CCCCC2)c1 — higher, 1.65%
- CCCNC(=O)CSc1nc(Cc2ccccc2)nc2ccccc12 — higher, 0.37%
- O=C(CSc1nc(C2CC2)nc2ccccc12)Nc1ccc2c(c1)OCCO2 — higher, -1.48%
- C[C@H](O)[C@@H]1C(=O)N2CCc3c([nH]c4c(-c5ccc6c(c5)OCO6)cccc34)[C@@H]2C[C@@H]1N(C)C(=O)c1ccco1 — higher, -1.4%
- CN1C(=O)C(Br)(Br)CC1c1cccnc1 (centres undefined) — higher, -0.49%
- O=C(Nc1ccccc1F)c1ccccc1-c1ccccc1 — higher, -1.32%
- O=C(O)c1ccccc1-c1ccccc1C(=O)Nc1nccs1 — higher, 1.5%
- COc1ccc(NC(=O)N(C)C[C@@H]2OCCCC[C@@H](C)Oc3ccc(NC(=O)NC4CCCCC4)cc3C(=O)N([C@H](C)CO)C[C@@H]2C)cc1 — higher, -0.95%
- O=S1(=O)c2c(cccc2N2CCCCC2)O[C@H](COCc2ccccc2)CN1C1CC1 — higher, -1.69%
- CCOC(=O)c1ccc(NC(=O)Cn2cnc3cc(C)c(C)cc32)cc1 — higher, -1.34%
- CCOC(=O)c1cccc(NC(=O)CCn2nnc3ccccc32)c1 — higher, 1.35%
- C[C@H](O)[C@@H]1CN2CCc3ccc(-c4ccc5c(c4)OCO5)cc3[C@@H]2C[C@@H]1N(C)C(=O)C1CCCCC1 — higher, 2.47%
- Cc1cc2c(nc1C)CCCN2C — higher, -1.95%
- Cc1cc(C(F)(F)F)nc(SCC(=O)Nc2nccs2)n1 — higher, 0.14%
- Cc1[nH]c2ccccc2c1SCC(=O)Nc1nccs1 — higher, -0.77%
- O=c1[nH]c(-c2ccccc2)cn1C1CCN(Cc2ccc(-c3nc4ccc(F)cc4nc3-c3ccccc3)cc2)CC1 — higher, 1.31%
- CCc1ccc(C2=CC(=O)CC(C)(C)C2=O)cc1 — higher, -0.98%
- CC(C)C(=O)Nc1cccc(NC(=O)c2ccc([N+](=O)[O-])cc2Cl)c1 — higher, -0.82%
- CCC(C)C(=O)Nc1cc([N+](=O)[O-])ccc1Cl (centres undefined) — lower, -4.15%
- O=C(Nc1c(Cl)c(C2CC2)nn1-c1ccccc1)C(Cl)(Cl)Cl — higher, 0.67%
- C[C@@H]1CN([C@H](C)CO)C(=O)CCCn2cc(nn2)CO[C@H]1CN(C)C(=O)Nc1ccc(N2CCCCC2)cc1 — higher, -2.61%
- COC(=O)[C@]12C[C@H](CC(=O)NCCC(C)C)C(=O)N(CCc3ccc(OC)c(OC)c3)C1=C[C@H](C(C)(C)C)O[C@@H]2C — higher, 0.69%
- COC(=O)C1=CN(Cc2ccc(OC)cc2)C=C(C(=O)OC)C1c1ccc(O)c(OC)c1 — higher, -1.15%
- CCCC(=O)Nc1cc(OCC)c(NC(=O)NC2CCCCC2)cc1OCC — higher, -1.64%
- O=C(N[C@H](C(=O)N1CCC[C@H]1C(=O)NCCc1ccccc1Cl)c1ccccc1)c1ccccc1 — higher, 1.57%
- Cc1ccc(NC(=O)N2c3ccccc3SC2c2ccco2)c(C)c1 (centres undefined) — higher, 0.01%
- COc1cccc(CNC(=O)[C@H]2CCCN2C(=O)[C@H]2CCCN2C(=O)c2cc(F)cc(F)c2)c1 — higher, -0.29%
- COC(=O)[C@]12C[C@H](CC(=O)NCc3ccc(OC)c(OC)c3)C(=O)N(Cc3ccccc3)C1=C[C@H](C(C)C)O[C@@H]2C1CC1 — higher, -0.45%
- Nc1[nH]c(C(=O)c2ccc(Br)cc2)c(-c2ccc3c(c2)OCO3)c1C(=O)NCCc1c[nH]c2ccccc12 — higher, 0.87%
- CCOC(=O)N1CCN(S(=O)(=O)c2ccc(-n3cnnn3)cc2)CC1 — higher, -0.23%
- CC(OC(=O)c1ccc(-n2cnnn2)cc1)C(=O)NCc1ccccc1 (centres undefined) — higher, 1.87%
- CCOC(=O)C1=C(C(=O)OCC)C2N(Cc3ccc(C#N)cc3)c3ccccc3[C@@]23C[C@@H](C(=O)OC)N(S(=O)(=O)c2ccc(F)cc2)C3=N1 (some centres undefined) — higher, -0.21%
- COC(=O)Cc1nnn2c1[C@H](C)[C@H](c1ccccc1[N+](=O)[O-])OCC2 — higher, 0.5%
- Cc1ccc(C(=O)NCC(=O)OCc2nnc(-c3ccccc3)o2)cc1 — higher, 1.54%
- OC(c1nnc(-c2ccccc2)o1)c1cccs1 (centres undefined) — higher, -1.12%
- COc1ccc(C2=CN(Cc3ccccc3)C(c3ccc(OC)cc3)CC2=O)cc1 (centres undefined) — higher, 4.38%
- COCc1cc(C)nc(SCC(=O)Nc2cccc(C)c2)c1C#N — higher, -0.32%
- Cc1csc(SCC(=O)Nc2ccc(C)c(S(=O)(=O)N(C)C)c2)n1 — higher, -0.14%

Reference: PubChem BioAssay AID624416 (The Scripps Research Institute Molecular Screening Center, 2012)
